Experimental data: PubChem BioAssay

biological target: NADPH oxidase 2 (Homo sapiens) (UniProt P04839); assay: compounds shifting NOX2 Amplex Red fluorescence – cell-based, HEK293-NOX2, PMA-stimulated, NOX inhibitor project, primary screen (AID 1159); conditions: 45 min, higher = more signal, called active from +8 up or from −8 down; note: test concentration not given here
Sequence (P04839 whole entry, looked up): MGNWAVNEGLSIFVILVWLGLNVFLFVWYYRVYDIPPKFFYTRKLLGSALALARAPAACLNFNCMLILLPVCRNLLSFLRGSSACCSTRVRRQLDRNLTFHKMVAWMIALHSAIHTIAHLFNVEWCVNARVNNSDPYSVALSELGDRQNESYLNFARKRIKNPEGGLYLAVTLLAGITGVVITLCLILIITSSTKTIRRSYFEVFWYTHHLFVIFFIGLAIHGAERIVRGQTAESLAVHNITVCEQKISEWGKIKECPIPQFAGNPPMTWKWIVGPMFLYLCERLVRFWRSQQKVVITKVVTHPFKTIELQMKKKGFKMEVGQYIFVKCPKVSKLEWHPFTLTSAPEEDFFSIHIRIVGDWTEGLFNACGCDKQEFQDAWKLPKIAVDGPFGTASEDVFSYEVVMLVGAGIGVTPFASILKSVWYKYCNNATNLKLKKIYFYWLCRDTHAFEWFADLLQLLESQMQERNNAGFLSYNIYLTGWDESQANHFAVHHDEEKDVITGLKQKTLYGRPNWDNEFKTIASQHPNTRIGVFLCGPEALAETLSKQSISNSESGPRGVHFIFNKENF

z-score, inactive:
O=C1C2C=CC(C(O)c3ccc(F)cc3)N(n3cnnc3)C2C(=O)N1Cc1ccccc1 (centres undefined) -3.1
NC(=O)NCC#Cc1ccc2c(c1)[C@]1(C(=O)N2)[C@H](C(=O)NC[C@H](O)c2ccccc2)[C@H]2C(=O)O[C@H](c3ccccc3)[C@H](c3ccccc3)N2[C@@H]1c1ccc(OCCO)cc1 1.59
O=C1O[C@H](c2ccccc2)[C@H](c2ccccc2)N2[C@H]1[C@@H](C(=O)N1CCN(c3ncccn3)CC1)[C@]1(C(=O)Nc3ccc(C#CC4(O)CCCCCC4)cc31)[C@H]2c1ccc(OCCO)cc1 1.28
CCOc1cc(C(O)C2C=CC3C(=O)N(C)C(=O)C3N2Nc2ccccc2)ccc1O (centres undefined) -1.4
CN(C)CCCNC(=O)[C@@H]1c2ccccc2C(=O)N(Cc2ccccc2Cl)[C@H]1c1ccc(CO)cc1 0.277
[N-]=[N+]=NCc1ccccc1[C@H]1OC(c2ccc(OCCCO)cc2)=N[C@@]1(CCS(=O)(=O)c1ccccc1)C(=O)N1CCCCC1 0.0197
O=C1NC(=O)C2C1C=CC(C(O)c1ccco1)N2Nc1ccccn1 (centres undefined) -1.35
CCCCC(O)C1C=CC2C(=O)N(c3ccccc3)C(=O)C2N1Nc1ccc(C(C)C)cc1 (centres undefined) -1.5
C=CC[C@@]1(C(=O)N2CCOCC2)N=C(c2ccc(OCCCO)cc2)O[C@@H]1c1ccccc1CN=[N+]=[N-] -0.305
COC(=O)[C@H](Cc1ccccc1)N1CC(/C=C/C2CC2)=C[C@H]1[C@H](O)Cc1ccccc1 -4.7
C=CC[C@]1(C(=O)NCCN2CCOCC2)N=C(c2ccc(OCCCO)cc2)O[C@H]1c1ccccc1CN=[N+]=[N-] 2.07
COC(=O)[C@@]1(Cc2ccc(F)cc2)[C@H]2c3cc(C(=O)N4CCCC4)n(CCc4ccc(O)c(O)c4)c3C[C@H]2CN1C(=O)c1ccccc1 -4.14
[N-]=[N+]=NCc1ccccc1[C@H]1OC(c2ccc(OCCCO)cc2)=N[C@@]1(CCS(=O)(=O)c1ccccc1)C(=O)NCC(O)CO (some centres undefined) 1.47
C[C@]1(C(=O)NC2CC2)c2ccccc2C(=O)N(Cc2ccccc2)[C@H]1c1ccc(CO)cc1 -0.148
COC(=O)C(CC#Cc1ccc2c(c1)[C@]1(C(=O)N2)[C@H](c2ccccc2OCCO)N2[C@H](c3ccccc3)[C@H](c3ccccc3)OC(=O)[C@H]2[C@@H]1C(=O)NC[C@H](O)c1ccccc1)C(=O)OC 1.63
COCCOC(=O)N1C(=O)[C@@]2(c3cc(C#CCCO)ccc31)[C@H](C(=O)Nc1nc3ccccc3s1)[C@H]1C(=O)O[C@H](c3ccccc3)[C@H](c3ccccc3)N1[C@@H]2c1ccccc1OCCO 1.89
COCCOC(=O)N1C(=O)[C@@]2(c3cc(C#CC4=CCCCC4)ccc31)[C@H](c1ccc(O)cc1)N1[C@H](c3ccccc3)[C@H](c3ccccc3)OC(=O)[C@H]1[C@@H]2C(=O)N1CCN(c2ncccn2)CC1 0.347
C[C@@H]1NC(=O)[C@@]23C(=O)N[C@@H](Cc4ccccc4)C2[C@H](C)[C@@]2(C)O[C@H]2C3/C=C/C/C=C\CNC(=O)[C@@H]2CCCN2C1=O (some centres undefined) -0.0487

biological target: NADPH oxidase 4 (Homo sapiens) (UniProt Q9NPH5); assay: compounds shifting NOX4 Amplex Red fluorescence – cell-based, HEK293-NOX4, tetracycline-induced, NOX inhibitor project, primary screen (AID 1160); conditions: HEK293-NOX4, Amplex Red H2O2 fluorescence, 45 min; higher = more signal, called active from +8 up or from −8 down
Sequence (Q9NPH5 whole entry, looked up): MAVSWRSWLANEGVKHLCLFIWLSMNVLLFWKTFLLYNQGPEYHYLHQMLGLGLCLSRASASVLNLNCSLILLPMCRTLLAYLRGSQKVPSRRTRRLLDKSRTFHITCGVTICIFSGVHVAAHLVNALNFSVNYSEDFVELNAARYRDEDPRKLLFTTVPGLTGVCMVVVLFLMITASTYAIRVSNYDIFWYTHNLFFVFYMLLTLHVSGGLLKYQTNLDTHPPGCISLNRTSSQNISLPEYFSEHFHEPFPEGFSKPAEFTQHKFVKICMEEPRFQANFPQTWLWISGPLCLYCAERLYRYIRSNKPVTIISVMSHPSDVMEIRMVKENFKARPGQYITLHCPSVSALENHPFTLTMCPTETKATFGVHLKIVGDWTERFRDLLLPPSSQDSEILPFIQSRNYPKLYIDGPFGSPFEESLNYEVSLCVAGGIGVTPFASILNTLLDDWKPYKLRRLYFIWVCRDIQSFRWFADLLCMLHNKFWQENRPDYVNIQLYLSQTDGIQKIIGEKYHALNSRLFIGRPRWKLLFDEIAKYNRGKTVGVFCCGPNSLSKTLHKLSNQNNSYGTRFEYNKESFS

z-score, inactive:
OCCCC1=CC(c2ccc(CN3CCCC3)cc2)N(Cc2sc3ccccc3c2Cl)CC1 (centres undefined) -2.03
CC(C)C(CO)N1C(=O)[C@@H]2C3C(=O)OCCC/C=C\[C@H]3OC23C=CCN(C(C)(C)C)C(=O)[C@@H]13 (some centres undefined) 0.339
O=c1n(-c2ccccc2)c(=O)n2n1CC(COc1ccccc1)=C([C@H](O)CCc1ccccc1)[C@@H]2CO -0.265
CC(C)C(=C=CC[C@H](O)c1cccc(OCCO)c1)C[C@H](O)c1cc(Cl)cc(Cl)c1O -0.881
CC(C)(C)OC(=O)CC[C@]1(C(=O)NCC(O)CO)N=C(c2ccc(OCCCO)cc2)O[C@H]1c1ccccc1 (some centres undefined) 0.678
COC(=O)[C@@]1(Cc2ccccc2)[C@H]2c3cc(C(=O)N(C)C)n(CCc4ccc(O)c(OC)c4)c3C[C@H]2CN1C(=O)c1ccccc1 -0.485
C=CCNC(=O)[C@@H]1[C@H]2C(=O)O[C@H](c3ccccc3)[C@H](c3ccccc3)N2[C@H](c2ccc(O)cc2)[C@@]12C(=O)N(C(=O)OCCOC)c1ccc(C#CC3(O)CCCCCC3)cc12 0.395
CCCC[C@@H]1C[C@H]1[C@@H](NC(=O)c1cccs1)c1ccc(C(F)(F)F)cc1 -2.08
COCCOC(=O)N1C(=O)[C@@]2(c3cc(C#Cc4ccc(OC)cc4)ccc31)[C@H](c1ccccc1OCCO)N1[C@H](c3ccccc3)[C@H](c3ccccc3)OC(=O)[C@H]1[C@@H]2C(=O)N1CCCCCCC1 0.201
Cc1ccccc1C(O)C1C=CC2C(=O)N(C)C(=O)C2N1N(c1ccccc1)c1ccccc1 (centres undefined) 0.0569
Cc1ccc(S[C@]2(C(=O)NCC(F)(F)F)CC(=O)N(Cc3ccccc3C(F)(F)F)[C@@H]2c2ccc(CO)cc2I)cc1 -1.06
CC(C)N1C(=O)C[C@@](C(=O)NCCCN(C)C)(c2ccc([N+](=O)[O-])cc2)[C@H]1c1ccc(CO)cc1 0.334
CCOc1cc(C(O)C2C=CC3C(=O)N(c4ccccc4)C(=O)C3N2Nc2ccc(C#N)cc2)ccc1O (centres undefined) -5.02
CN(C)C(=O)[C@@]1(Cc2ccccc2CN=[N+]=[N-])N=C(c2ccc(OCCCO)cc2)O[C@H]1c1ccccc1CN=[N+]=[N-] 1.43
C=CC[C@]1(C(=O)O)COC(c2ccc(OCCCO)cc2)=N1 -0.287
C=CCC(OC(C)=O)[C@@H]1[C@@H](N(Cc2cccc3ccccc23)C(=O)Cc2ccc(OC)cc2)c2cc(OCCCO)ccc2N1C(=O)c1ccc2ccccc2n1 (some centres undefined) -0.588
CCOC(=O)C[C@H]1[C@H](OC(=O)Cc2ccc3c(c2)OCO3)[C@@H](NC(=O)CC(C)C)c2cc(OCCCO)ccc2N1C(=O)Cc1ccc(OC)cc1 0.781
[N-]=[N+]=NCc1ccccc1C[C@@]1(C(=O)NCc2ccccc2)N=C(c2ccc(OCCCO)cc2)O[C@@H]1c1ccccc1N=[N+]=[N-] -0.437
O=C1C2C=CC(C(O)c3ccc(F)cc3)N(n3cnnc3)C2C(=O)N1Cc1ccccc1 (centres undefined) -1.12
NC(=O)NCC#Cc1ccc2c(c1)[C@]1(C(=O)N2)[C@H](C(=O)NC[C@H](O)c2ccccc2)[C@H]2C(=O)O[C@H](c3ccccc3)[C@H](c3ccccc3)N2[C@@H]1c1ccc(OCCO)cc1 0.849
O=C1O[C@H](c2ccccc2)[C@H](c2ccccc2)N2[C@H]1[C@@H](C(=O)N1CCN(c3ncccn3)CC1)[C@]1(C(=O)Nc3ccc(C#CC4(O)CCCCCC4)cc31)[C@H]2c1ccc(OCCO)cc1 1.11
CCOc1cc(C(O)C2C=CC3C(=O)N(C)C(=O)C3N2Nc2ccccc2)ccc1O (centres undefined) -1.94
CN(C)CCCNC(=O)[C@@H]1c2ccccc2C(=O)N(Cc2ccccc2Cl)[C@H]1c1ccc(CO)cc1 0.691
[N-]=[N+]=NCc1ccccc1[C@H]1OC(c2ccc(OCCCO)cc2)=N[C@@]1(CCS(=O)(=O)c1ccccc1)C(=O)N1CCCCC1 1.56
O=C1NC(=O)C2C1C=CC(C(O)c1ccco1)N2Nc1ccccn1 (centres undefined) -2.89
CCCCC(O)C1C=CC2C(=O)N(c3ccccc3)C(=O)C2N1Nc1ccc(C(C)C)cc1 (centres undefined) -3.21
C=CC[C@@]1(C(=O)N2CCOCC2)N=C(c2ccc(OCCCO)cc2)O[C@@H]1c1ccccc1CN=[N+]=[N-] 0.645
COC(=O)[C@H](Cc1ccccc1)N1CC(/C=C/C2CC2)=C[C@H]1[C@H](O)Cc1ccccc1 -0.819
C=CC[C@]1(C(=O)NCCN2CCOCC2)N=C(c2ccc(OCCCO)cc2)O[C@H]1c1ccccc1CN=[N+]=[N-] 1.16
COC(=O)[C@@]1(Cc2ccc(F)cc2)[C@H]2c3cc(C(=O)N4CCCC4)n(CCc4ccc(O)c(O)c4)c3C[C@H]2CN1C(=O)c1ccccc1 -7.52
[N-]=[N+]=NCc1ccccc1[C@H]1OC(c2ccc(OCCCO)cc2)=N[C@@]1(CCS(=O)(=O)c1ccccc1)C(=O)NCC(O)CO (some centres undefined) 1.1
C[C@]1(C(=O)NC2CC2)c2ccccc2C(=O)N(Cc2ccccc2)[C@H]1c1ccc(CO)cc1 -1.55
COC(=O)C(CC#Cc1ccc2c(c1)[C@]1(C(=O)N2)[C@H](c2ccccc2OCCO)N2[C@H](c3ccccc3)[C@H](c3ccccc3)OC(=O)[C@H]2[C@@H]1C(=O)NC[C@H](O)c1ccccc1)C(=O)OC 1.03
COCCOC(=O)N1C(=O)[C@@]2(c3cc(C#CCCO)ccc31)[C@H](C(=O)Nc1nc3ccccc3s1)[C@H]1C(=O)O[C@H](c3ccccc3)[C@H](c3ccccc3)N1[C@@H]2c1ccccc1OCCO -0.9
COCCOC(=O)N1C(=O)[C@@]2(c3cc(C#CC4=CCCCC4)ccc31)[C@H](c1ccc(O)cc1)N1[C@H](c3ccccc3)[C@H](c3ccccc3)OC(=O)[C@H]1[C@@H]2C(=O)N1CCN(c2ncccn2)CC1 -0.0204
C[C@@H]1NC(=O)[C@@]23C(=O)N[C@@H](Cc4ccccc4)C2[C@H](C)[C@@]2(C)O[C@H]2C3/C=C/C/C=C\CNC(=O)[C@@H]2CCCN2C1=O (some centres undefined) 0.581
